From PubChem BioAssay (EPA / NIEHS)
Inconclusive results are not listed. Activity calls are given as the source filed them. How the source made its calls: active means hit-call score of the fitted dose curve at least 0.9, where 1 is the maximum; inconclusive means response in the unintended direction; inactive means score below 0.9.

What was measured:
[1] = molecular target: rat Glutamate, NMDA Agonist Site (GluNMDA), Grin1 (gene 24408) (UniProt P35439); assay: NVS_LGIC_rGluNMDA_Agonist: NovaScreen (NVS) Ligand-Gated Ion Channel Assay for rat Glutamate, NMDA Agonist Site (GluNMDA) (AID 2283327)
Procedure, shortened: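 Radioligand displacement at the agonist site on rat forebrain membrane preparations, read by filter scintillation after 1 h. Chemicals were first run at 25 uM in duplicate; those passing threshold were titrated to a 50 uM maximum.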

[2] = molecular target: rat Thyrotropin Releasing Hormone Receptor (TRH), Trhr (gene 25570) (UniProt Q01717); assay: NVS_GPCR_rTRH: NovaScreen (NVS) G Protein-Coupled Receptor Assay for rat Thyrotropin Releasing Hormone Receptor (TRH) (AID 2283329);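 further: hit means lower bound tracer signal versus DMSO baseline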
rat Thyrotropin Releasing Hormone Receptor (TRH), Trhr (gene 25570), sequence (Q01717 whole entry, looked up): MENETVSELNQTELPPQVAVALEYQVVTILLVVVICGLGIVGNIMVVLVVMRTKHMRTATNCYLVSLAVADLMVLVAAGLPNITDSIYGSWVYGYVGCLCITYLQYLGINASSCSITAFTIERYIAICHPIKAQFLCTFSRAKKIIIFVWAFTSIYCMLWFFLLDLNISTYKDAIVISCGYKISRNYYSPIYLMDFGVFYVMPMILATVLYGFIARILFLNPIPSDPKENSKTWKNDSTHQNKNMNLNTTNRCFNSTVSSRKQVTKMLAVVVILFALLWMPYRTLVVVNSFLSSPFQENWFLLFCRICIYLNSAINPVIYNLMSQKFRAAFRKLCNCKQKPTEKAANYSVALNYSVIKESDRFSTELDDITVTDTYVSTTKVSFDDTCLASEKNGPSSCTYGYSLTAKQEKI
Procedure, shortened: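 Competitive radioligand binding on rat forebrain membrane preparations, with filtration and scintillation readout after 4 h. Primary testing in duplicate at 25 uM; actives confirmed in concentration-response. DMSO defined baseline.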

| Compound | outcome [1] | outcome [2] |
| --- | --- | --- |
| CCCCCCCCCC | inactive | – |
| CCn1nc(C)c2c1C(=O)NCC(c1ccc(O)cc1)=N2 | inactive | – |
| OCC(CO)(CO)CO | – | inactive |
